Consider 13 compounds from PubChem BioAssay (NCI).

Test systems include RPMI-8226 leukemia; OVCAR-8 ovarian; OVCAR-5 ovarian; OVCAR-4 ovarian; SK-OV-3 ovarian; IGROV1 ovarian; OVCAR-3 ovarian; HS 578T breast; NCI/ADR-RES ovarian; T-47D breast.
Common to all, as to assay: NCI-60 one-dose screen, 48 h (100 = growth as untreated, 0 = no growth, -100 = all killed)
Holding throughout (conditions): 10 µM unless noted

Molecules are shown by their SMILES. The panel holds about 83,000 compounds, 20% with a hit somewhere; the sample as a whole holds those more often.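 For each line, cells grew in 96-well plates with the test compound present at a single concentration for 48 hours.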 Values without a mark were called inactive. The source made the active and inactive calls. Rule for the calls: active = growth percent below 10; inactive = the rest.

Turning to `COc1ccc(-c2[nH]c3ccc(OC)cc3c2C=C(C#N)C#N)cc1`, the growth in the experiment with RPMI-8226 leukemia is -11.5% (active); with OVCAR-8 ovarian it was 57.3%; in the experiment on OVCAR-5 ovarian it was 55.8%; in the experiment on OVCAR-4 ovarian, 39.5%; with SK-OV-3 ovarian it was 41.7%; in the experiment on IGROV1 ovarian, 39.1%. For the same compound, the growth was -14.1% (active) with OVCAR-3 ovarian, 52.4% in the experiment on HS 578T breast, 1.87% (active) with NCI/ADR-RES ovarian and 33.8% in the experiment with T-47D breast.

`c1ccc(-c2cn3ccnc3c(-c3ccc4c(c3)ncn4C3CCCCC3)n2)cc1`: the growth was 81.7% in the experiment with RPMI-8226 leukemia; 101% in the experiment on OVCAR-8 ovarian; 103% with OVCAR-5 ovarian; 101% with OVCAR-4 ovarian; 104% in the experiment with SK-OV-3 ovarian; 106% in the experiment on IGROV1 ovarian. For the same compound, the growth with OVCAR-3 ovarian is 101%; in the experiment on HS 578T breast, 101%; with NCI/ADR-RES ovarian it was 100%; in the experiment with T-47D breast, 74.5%.

Take `NS(=O)(=O)c1ccc(N2Cc3cc(Cl)ccc3OC3=C2C(=O)N(CC2CCCCC2)C3=O)cc1`: the growth is -30% (active) in the experiment with RPMI-8226 leukemia; -71.9% (active) in the experiment on OVCAR-8 ovarian; -88.7% (active) in the experiment with OVCAR-5 ovarian; -95.3% (active) with OVCAR-4 ovarian; 60% in the experiment with SK-OV-3 ovarian; -47.6% (active) in the experiment with IGROV1 ovarian. For the same compound, the growth with OVCAR-3 ovarian is -89.6% (active); in the experiment with HS 578T breast, 14.5%; in the experiment with NCI/ADR-RES ovarian, 4.6% (active); in the experiment on T-47D breast, -55.3% (active).

For `CCc1ccc(OCc2ccccc2C(=O)Nc2ccc3nc(C)cc(N)c3c2)cc1`, the growth is -45.4% (active) with RPMI-8226 leukemia; -60.7% (active) in the experiment with OVCAR-8 ovarian; -95.4% (active) with OVCAR-5 ovarian; -84.3% (active) in the experiment on OVCAR-4 ovarian; -97% (active) in the experiment with SK-OV-3 ovarian; -71.5% (active) with IGROV1 ovarian. The growth in the experiment on OVCAR-3 ovarian is -92.4% (active); in the experiment on HS 578T breast, -42% (active); in the experiment with NCI/ADR-RES ovarian, -71.5% (active); with T-47D breast it was -60% (active).

`C/C(=N\NC(=O)c1ccncc1)c1ccc(N)cc1`: the growth is 97.5% in the experiment with RPMI-8226 leukemia; 101% in the experiment on OVCAR-8 ovarian; 107% in the experiment on OVCAR-5 ovarian; 94.4% in the experiment on OVCAR-4 ovarian; 101% with SK-OV-3 ovarian; 97.4% in the experiment on IGROV1 ovarian. In addition, the growth in the experiment on OVCAR-3 ovarian was 105%; with HS 578T breast it was 96.8%; with NCI/ADR-RES ovarian, 111%; in the experiment on T-47D breast it was 83.8%.

For the compound `COc1ccc2nc(-c3ccc(Cl)cc3)cc(-c3nnc(SCC(=O)Nc4ccc(/C(C)=N\O)cc4)o3)c2c1`, the growth in the experiment with RPMI-8226 leukemia is 18.4%; with OVCAR-8 ovarian, 0.357% (active); in the experiment with OVCAR-5 ovarian, 81.1%; with OVCAR-4 ovarian, -56.1% (active); with SK-OV-3 ovarian, 87.5%; with IGROV1 ovarian it was 60.2%. Further, the growth with OVCAR-3 ovarian was 36.8%; in the experiment with HS 578T breast, 64.8%; in the experiment with NCI/ADR-RES ovarian, 1.11% (active); with T-47D breast, 41.7%.

As to `COc1ccc(Sc2[nH]c(C(C)=O)c3ccccc23)cc1`, the growth in the experiment on RPMI-8226 leukemia was 41.4%; in the experiment with OVCAR-8 ovarian, 88%; with OVCAR-5 ovarian it was 94.1%; in the experiment with OVCAR-4 ovarian it was 71.2%; in the experiment on SK-OV-3 ovarian, 19%; in the experiment on IGROV1 ovarian it was 83.6%. Further, the growth with OVCAR-3 ovarian is 68.3%; in the experiment with HS 578T breast it was 83.9%; in the experiment on NCI/ADR-RES ovarian, 40.8%; in the experiment on T-47D breast, 56.5%.

Regarding `COC(=O)c1ccc(NC(=O)CSc2nc(-c3ccc(F)cc3)nc3ccccc23)cc1`, the growth with RPMI-8226 leukemia was 44.9%; with OVCAR-8 ovarian it was 82.2%; in the experiment with OVCAR-5 ovarian, 107%; in the experiment with OVCAR-4 ovarian it was -31.5% (active); in the experiment with SK-OV-3 ovarian it was 90.9%; in the experiment on IGROV1 ovarian, 90.9%. Further, the growth in the experiment on OVCAR-3 ovarian was 16.8%; with HS 578T breast, 82.8%; with NCI/ADR-RES ovarian it was 88%; with T-47D breast it was 67.7%.

For the compound `CC1=C(CCCOC(=O)NCCCl)C2=C(C)C3(CC3)[C@@](C)(O)C(=O)C2=C1`, the growth in the experiment with RPMI-8226 leukemia was 80%; with OVCAR-8 ovarian, 36.9%; in the experiment with OVCAR-5 ovarian, 28.1%; with OVCAR-4 ovarian, 14.6%; in the experiment with SK-OV-3 ovarian, -13.7% (active); in the experiment with IGROV1 ovarian, 4.17% (active). Moreover, the growth in the experiment with OVCAR-3 ovarian is 2.71% (active); in the experiment on HS 578T breast it was 99.8%; in the experiment on NCI/ADR-RES ovarian, 29.2%; in the experiment with T-47D breast it was 16%.

Regarding `Cc1cc2ccccc2c[n+]1CC(=O)c1ccc(-c2ccccc2)cc1`, the growth is 19.6% with RPMI-8226 leukemia; 43.8% with OVCAR-8 ovarian; 73.1% in the experiment with OVCAR-5 ovarian; 9.69% (active) in the experiment with OVCAR-4 ovarian; 64.1% in the experiment with SK-OV-3 ovarian; 49.2% with IGROV1 ovarian. The growth is 31.9% with OVCAR-3 ovarian, 83.5% in the experiment with HS 578T breast, 101% in the experiment with NCI/ADR-RES ovarian and 38.2% in the experiment on T-47D breast.

For the compound `O=c1nc(-c2ccccc2)c2cc(-c3ccc(N4CCCC4)nc3)ccc2[nH]1`, the growth in the experiment with RPMI-8226 leukemia was 71.6%; in the experiment with OVCAR-8 ovarian it was 89.2%; in the experiment with OVCAR-5 ovarian, 98.7%; with OVCAR-4 ovarian, 85.3%; in the experiment on SK-OV-3 ovarian, 80.6%; with IGROV1 ovarian it was 66.1%. Besides, the growth in the experiment on OVCAR-3 ovarian is 44.7%; with HS 578T breast, 67.8%; in the experiment with NCI/ADR-RES ovarian, 63.9%; in the experiment with T-47D breast, 62.3%.

`CCC[S@](=O)c1ccc2nc(NC(=O)OC)[nH]c2c1`: the growth is 96.4% in the experiment with RPMI-8226 leukemia; 84.9% with OVCAR-8 ovarian; 101% in the experiment on OVCAR-5 ovarian; 104% in the experiment with OVCAR-4 ovarian; 74.5% in the experiment with SK-OV-3 ovarian; 97.1% in the experiment on IGROV1 ovarian. The growth in the experiment on OVCAR-3 ovarian is 104%; in the experiment on HS 578T breast it was 102%; in the experiment on NCI/ADR-RES ovarian, 106%; in the experiment with T-47D breast, 87.7%.

On to `Cc1nc2sc(C(=O)Nc3cccc(Cl)c3C)c(N)c2cc1C(C)O` (stereo not given), for which the growth in the experiment with RPMI-8226 leukemia was 17.8%; with OVCAR-8 ovarian it was 21.9%; with OVCAR-5 ovarian, 55.8%; with OVCAR-4 ovarian it was 54.2%; with SK-OV-3 ovarian, 22.8%; in the experiment on IGROV1 ovarian it was 31.6%. For the same compound, the growth in the experiment with OVCAR-3 ovarian was -5.67% (active); with HS 578T breast, 31.8%; in the experiment with NCI/ADR-RES ovarian it was 7.9% (active); in the experiment on T-47D breast it was 44.4%.
